Measurements reported in article PMC7862700, “An all-to-all approach to the identification of sequence-specific readers for epigenetic DNA modifications on cytosine”.

Assays:
Experiment in all cases: DAPPL (digital affinity profiling via proximity ligation, sequencing); 10 mM Tris-HCl pH 7.5, 50 mM NaCl, 1 mM DTT, 4% glycerol, room temperature, 30 min; GST-TFs on glutathione beads, 16-mer random dsDNA library, 0.1% formaldehyde crosslink after washing; high values mean tight binding
Details in all cases: protein: recombinant; tags: N-terminal GST; dsDNA, one strand shown
FLI1 = molecular target: T1, FLI1 (Homo sapiens, UniProt Q01543 1-452)
T1 sequence: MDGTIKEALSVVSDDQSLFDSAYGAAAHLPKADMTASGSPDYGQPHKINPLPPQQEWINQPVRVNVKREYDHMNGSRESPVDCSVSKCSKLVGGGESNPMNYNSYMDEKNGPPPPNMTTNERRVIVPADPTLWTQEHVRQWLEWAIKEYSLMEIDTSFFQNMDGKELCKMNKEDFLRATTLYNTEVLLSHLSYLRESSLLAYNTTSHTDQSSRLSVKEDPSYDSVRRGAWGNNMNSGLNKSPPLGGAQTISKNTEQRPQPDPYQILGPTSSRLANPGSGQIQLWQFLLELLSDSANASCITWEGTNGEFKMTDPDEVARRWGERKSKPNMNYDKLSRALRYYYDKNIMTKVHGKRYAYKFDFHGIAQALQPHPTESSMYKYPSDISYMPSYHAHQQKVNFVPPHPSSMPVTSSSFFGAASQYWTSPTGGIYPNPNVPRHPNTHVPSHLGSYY
Method in brief: (§1)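 Each value of binding signal is a hexamer's read frequency for a factor divided by the same hexamer's frequency in the tag-only sample. Barcoded, bead-captured GST fusions of human transcription factors made in yeast were pooled with that sample and incubated with 200 nmole of a random double-stranded 16-mer DNA library in Tris/NaCl/DTT/glycerol buffer at room temperature for 30 min. Washing, 0.1% formaldehyde crosslinking, proximity ligation, PCR and Illumina NextSeq500 sequencing followed.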

ELK1 = molecular target: T2, ELK1 (Homo sapiens, UniProt P19419 1-428)
T2 sequence: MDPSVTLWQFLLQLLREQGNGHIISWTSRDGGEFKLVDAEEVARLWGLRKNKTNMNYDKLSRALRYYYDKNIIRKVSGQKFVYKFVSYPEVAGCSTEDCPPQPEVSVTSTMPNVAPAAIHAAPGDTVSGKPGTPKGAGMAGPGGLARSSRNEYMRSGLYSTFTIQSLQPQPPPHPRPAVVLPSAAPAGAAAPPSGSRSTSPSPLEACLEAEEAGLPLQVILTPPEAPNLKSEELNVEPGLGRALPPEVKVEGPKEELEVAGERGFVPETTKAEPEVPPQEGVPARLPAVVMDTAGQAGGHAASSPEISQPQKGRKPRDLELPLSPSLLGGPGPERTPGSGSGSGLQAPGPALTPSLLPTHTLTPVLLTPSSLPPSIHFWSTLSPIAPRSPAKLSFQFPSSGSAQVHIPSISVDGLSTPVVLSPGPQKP
Method in brief: as §1

GABPA = molecular target: T3, GABPA (Homo sapiens, UniProt Q06546 1-454)
T3 sequence: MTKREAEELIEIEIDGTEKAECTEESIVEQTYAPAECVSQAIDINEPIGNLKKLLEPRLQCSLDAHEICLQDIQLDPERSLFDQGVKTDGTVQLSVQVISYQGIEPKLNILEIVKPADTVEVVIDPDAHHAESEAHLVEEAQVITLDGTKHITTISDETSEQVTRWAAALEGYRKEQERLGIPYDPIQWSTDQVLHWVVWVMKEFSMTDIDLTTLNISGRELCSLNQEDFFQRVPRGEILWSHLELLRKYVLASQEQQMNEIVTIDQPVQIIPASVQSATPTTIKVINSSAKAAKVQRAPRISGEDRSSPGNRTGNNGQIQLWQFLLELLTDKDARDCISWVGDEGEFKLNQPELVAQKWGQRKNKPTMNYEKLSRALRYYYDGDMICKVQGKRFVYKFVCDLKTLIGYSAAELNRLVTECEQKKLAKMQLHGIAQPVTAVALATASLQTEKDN
Method in brief: as §1

ELF1 = ELF1 (Homo sapiens, UniProt P32519 1-619)
ELF1, sequence (P32519 whole entry): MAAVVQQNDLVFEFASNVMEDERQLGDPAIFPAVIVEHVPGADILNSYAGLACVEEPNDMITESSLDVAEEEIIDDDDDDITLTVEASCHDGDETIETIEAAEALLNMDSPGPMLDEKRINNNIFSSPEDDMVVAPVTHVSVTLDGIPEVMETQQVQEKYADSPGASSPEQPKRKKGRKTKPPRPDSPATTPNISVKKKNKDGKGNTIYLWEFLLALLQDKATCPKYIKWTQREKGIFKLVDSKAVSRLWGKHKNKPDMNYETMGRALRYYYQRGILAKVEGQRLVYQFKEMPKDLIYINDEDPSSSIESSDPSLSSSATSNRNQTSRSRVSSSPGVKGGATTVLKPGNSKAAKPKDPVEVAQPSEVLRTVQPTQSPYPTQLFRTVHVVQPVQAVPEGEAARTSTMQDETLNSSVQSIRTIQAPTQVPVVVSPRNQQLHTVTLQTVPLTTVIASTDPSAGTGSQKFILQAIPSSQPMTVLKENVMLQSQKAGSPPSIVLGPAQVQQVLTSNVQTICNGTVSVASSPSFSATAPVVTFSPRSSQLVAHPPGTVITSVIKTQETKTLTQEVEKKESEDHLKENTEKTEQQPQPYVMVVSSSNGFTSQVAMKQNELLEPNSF
Method in brief: as §1

SPI1 = SPI1 (Homo sapiens, UniProt P17947 1-270)
Method in brief: as §1

SPIB = SPIB (Homo sapiens, UniProt Q01892 1-262)
SPIB, sequence (Q01892 whole entry): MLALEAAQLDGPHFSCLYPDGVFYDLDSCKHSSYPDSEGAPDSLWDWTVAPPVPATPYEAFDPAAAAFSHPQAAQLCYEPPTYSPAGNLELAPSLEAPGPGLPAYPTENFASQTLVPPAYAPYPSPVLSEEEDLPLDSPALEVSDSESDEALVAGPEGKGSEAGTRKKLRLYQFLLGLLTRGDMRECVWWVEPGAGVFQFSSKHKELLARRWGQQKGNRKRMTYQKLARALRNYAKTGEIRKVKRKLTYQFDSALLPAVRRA
Method in brief: as §1

FEV = molecular target: T4, FEV (Homo sapiens, UniProt Q99581 1-238)
T4 sequence: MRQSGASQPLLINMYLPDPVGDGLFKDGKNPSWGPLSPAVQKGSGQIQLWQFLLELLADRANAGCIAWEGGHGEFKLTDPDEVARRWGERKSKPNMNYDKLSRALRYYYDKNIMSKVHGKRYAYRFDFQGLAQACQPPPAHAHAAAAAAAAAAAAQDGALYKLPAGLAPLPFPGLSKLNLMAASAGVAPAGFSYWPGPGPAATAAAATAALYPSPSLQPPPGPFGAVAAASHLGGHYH
Method in brief: as §1

ETV5 = ETV5 (Homo sapiens, UniProt P41161 1-510)
ETV5, sequence (P41161 whole entry): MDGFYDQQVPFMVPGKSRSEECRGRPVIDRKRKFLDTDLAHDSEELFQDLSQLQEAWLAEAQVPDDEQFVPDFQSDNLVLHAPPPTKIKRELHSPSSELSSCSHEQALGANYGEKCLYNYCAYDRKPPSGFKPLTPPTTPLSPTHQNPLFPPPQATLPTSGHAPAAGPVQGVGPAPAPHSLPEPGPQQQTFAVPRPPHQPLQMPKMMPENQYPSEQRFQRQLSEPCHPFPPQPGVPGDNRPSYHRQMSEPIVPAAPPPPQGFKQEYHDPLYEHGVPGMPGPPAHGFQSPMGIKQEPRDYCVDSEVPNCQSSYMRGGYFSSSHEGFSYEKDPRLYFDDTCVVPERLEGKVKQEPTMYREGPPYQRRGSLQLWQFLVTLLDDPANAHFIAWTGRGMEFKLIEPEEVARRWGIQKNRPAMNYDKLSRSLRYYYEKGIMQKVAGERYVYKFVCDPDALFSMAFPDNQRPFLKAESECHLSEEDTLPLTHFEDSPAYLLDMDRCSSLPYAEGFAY
Method in brief: as §1

SPIC = molecular target: T5, SPIC (Homo sapiens, UniProt Q8N5J4 1-248)
T5 sequence: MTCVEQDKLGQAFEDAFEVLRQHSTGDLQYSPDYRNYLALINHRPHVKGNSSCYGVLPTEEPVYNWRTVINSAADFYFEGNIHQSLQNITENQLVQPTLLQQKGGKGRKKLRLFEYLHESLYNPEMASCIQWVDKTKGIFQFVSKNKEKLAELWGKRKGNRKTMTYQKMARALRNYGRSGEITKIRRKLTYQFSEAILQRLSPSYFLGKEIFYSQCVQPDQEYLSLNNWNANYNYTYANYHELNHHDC
Method in brief: as §1

ELF4 = ELF4 (Homo sapiens, UniProt Q99607 1-663)
ELF4, sequence (Q99607 whole entry): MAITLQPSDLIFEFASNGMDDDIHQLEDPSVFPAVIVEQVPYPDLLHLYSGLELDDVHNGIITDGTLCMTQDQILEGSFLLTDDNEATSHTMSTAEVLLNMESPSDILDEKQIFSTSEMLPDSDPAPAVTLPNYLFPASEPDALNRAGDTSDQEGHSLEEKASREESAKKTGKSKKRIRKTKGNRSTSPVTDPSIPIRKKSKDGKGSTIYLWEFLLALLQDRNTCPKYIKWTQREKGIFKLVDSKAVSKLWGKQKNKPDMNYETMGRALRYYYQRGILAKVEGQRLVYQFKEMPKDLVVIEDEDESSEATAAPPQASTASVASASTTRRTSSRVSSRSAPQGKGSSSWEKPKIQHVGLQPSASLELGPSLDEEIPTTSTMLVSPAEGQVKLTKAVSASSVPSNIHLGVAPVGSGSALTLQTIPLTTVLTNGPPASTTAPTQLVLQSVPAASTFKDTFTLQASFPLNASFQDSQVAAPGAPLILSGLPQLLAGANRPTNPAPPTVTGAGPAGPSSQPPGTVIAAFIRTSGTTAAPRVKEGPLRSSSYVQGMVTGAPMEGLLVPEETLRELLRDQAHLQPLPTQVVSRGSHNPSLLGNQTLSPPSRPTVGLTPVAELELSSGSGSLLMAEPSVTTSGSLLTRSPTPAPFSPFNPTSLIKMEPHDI
Method in brief: as §1

ELK4 = molecular target: T6, ELK4 (Homo sapiens, UniProt P28324-2 1-405)
T6 sequence: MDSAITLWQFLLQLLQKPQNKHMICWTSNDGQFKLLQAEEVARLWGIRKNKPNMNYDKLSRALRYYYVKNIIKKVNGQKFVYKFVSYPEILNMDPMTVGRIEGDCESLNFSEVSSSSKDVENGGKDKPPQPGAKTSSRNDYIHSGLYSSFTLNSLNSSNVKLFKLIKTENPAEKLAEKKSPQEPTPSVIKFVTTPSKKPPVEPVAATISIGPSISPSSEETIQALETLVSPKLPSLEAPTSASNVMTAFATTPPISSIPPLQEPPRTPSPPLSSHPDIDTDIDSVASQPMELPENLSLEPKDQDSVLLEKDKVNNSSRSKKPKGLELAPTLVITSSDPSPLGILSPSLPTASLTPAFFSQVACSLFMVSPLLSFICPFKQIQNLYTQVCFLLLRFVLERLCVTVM
Method in brief: as §1

ETV2 = molecular target: T7, ETV2 (Homo sapiens, UniProt O00321 1-342)
T7 sequence: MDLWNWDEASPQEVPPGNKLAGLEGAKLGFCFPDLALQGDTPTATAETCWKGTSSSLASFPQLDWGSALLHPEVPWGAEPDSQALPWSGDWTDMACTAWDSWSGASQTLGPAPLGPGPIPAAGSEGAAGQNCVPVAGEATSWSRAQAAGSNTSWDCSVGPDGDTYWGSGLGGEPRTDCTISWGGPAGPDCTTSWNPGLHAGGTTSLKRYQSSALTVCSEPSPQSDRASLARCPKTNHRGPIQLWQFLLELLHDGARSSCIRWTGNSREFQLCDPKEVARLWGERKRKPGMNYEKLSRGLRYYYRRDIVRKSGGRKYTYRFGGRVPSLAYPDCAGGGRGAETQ
Method in brief: as §1

ETV1 = ETV1 (Homo sapiens, UniProt P50549 1-477)
ETV1, sequence (P50549 whole entry): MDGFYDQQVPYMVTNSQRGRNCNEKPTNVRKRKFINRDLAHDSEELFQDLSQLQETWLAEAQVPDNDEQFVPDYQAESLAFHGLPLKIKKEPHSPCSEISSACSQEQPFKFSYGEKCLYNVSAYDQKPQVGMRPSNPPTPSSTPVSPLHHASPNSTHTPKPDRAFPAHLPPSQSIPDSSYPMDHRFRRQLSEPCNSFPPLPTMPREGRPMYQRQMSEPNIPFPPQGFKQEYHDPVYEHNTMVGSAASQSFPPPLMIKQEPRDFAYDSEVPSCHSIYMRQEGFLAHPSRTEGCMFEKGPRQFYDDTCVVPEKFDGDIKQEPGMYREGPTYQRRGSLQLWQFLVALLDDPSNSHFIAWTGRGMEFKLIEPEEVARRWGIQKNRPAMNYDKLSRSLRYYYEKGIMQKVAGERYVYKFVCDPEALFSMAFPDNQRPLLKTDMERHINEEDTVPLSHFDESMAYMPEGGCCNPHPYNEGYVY
Method in brief: as §1

ERG = molecular target: T8, ERG (Homo sapiens, UniProt P11308 1-479)
T8 sequence: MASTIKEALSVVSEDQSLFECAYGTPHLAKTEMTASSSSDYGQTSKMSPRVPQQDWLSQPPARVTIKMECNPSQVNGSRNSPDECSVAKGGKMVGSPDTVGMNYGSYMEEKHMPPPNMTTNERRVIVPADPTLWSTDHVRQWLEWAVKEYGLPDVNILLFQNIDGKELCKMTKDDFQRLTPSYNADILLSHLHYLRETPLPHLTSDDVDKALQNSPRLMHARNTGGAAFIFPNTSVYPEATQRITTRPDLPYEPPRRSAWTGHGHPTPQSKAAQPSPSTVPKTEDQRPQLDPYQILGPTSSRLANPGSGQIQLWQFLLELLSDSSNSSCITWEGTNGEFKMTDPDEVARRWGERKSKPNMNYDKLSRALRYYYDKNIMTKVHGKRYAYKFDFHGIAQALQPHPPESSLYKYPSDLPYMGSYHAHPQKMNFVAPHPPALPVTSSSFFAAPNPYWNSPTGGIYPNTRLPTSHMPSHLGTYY
Method in brief: as §1

EHF = molecular target: T9, EHF (Homo sapiens, UniProt Q9NZC4 1-300)
T9 sequence: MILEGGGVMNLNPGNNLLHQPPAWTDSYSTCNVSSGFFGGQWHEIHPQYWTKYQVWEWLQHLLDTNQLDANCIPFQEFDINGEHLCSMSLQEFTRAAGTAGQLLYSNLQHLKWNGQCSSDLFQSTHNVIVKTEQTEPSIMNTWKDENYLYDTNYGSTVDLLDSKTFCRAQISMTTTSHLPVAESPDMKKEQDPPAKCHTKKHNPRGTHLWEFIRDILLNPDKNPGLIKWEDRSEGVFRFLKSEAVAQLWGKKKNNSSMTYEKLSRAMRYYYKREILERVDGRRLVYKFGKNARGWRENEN
Method in brief: as §1

| Sequence | binding signal (FLI1) | binding signal (ELK1) | binding signal (GABPA) | binding signal (ELF1) | binding signal (SPI1) | binding signal (SPIB) | binding signal (FEV) | binding signal (ETV5) | binding signal (SPIC) | binding signal (ELF4) | binding signal (ELK4) | binding signal (ETV2) | binding signal (ETV1) | binding signal (ERG) | binding signal (EHF) |
| --- | --- | --- | --- | --- | --- | --- | --- | --- | --- | --- | --- | --- | --- | --- | --- |
| GTTTGG | 1.07 fold enrichment (6-mer frequency, TF over GST control) | 1.07 fold enrichment (6-mer frequency, TF over GST control) | 1.04 fold enrichment (6-mer frequency, TF over GST control) | 1.05 fold enrichment (6-mer frequency, TF over GST control) | 1.01 fold enrichment (6-mer frequency, TF over GST control) | 1.1 fold enrichment (6-mer frequency, TF over GST control) | 1.06 fold enrichment (6-mer frequency, TF over GST control) | 1.03 fold enrichment (6-mer frequency, TF over GST control) | 1.24 fold enrichment (6-mer frequency, TF over GST control) | 1.03 fold enrichment (6-mer frequency, TF over GST control) | 1.08 fold enrichment (6-mer frequency, TF over GST control) | 1.06 fold enrichment (6-mer frequency, TF over GST control) | 1.07 fold enrichment (6-mer frequency, TF over GST control) | – | – |
| ACGGCC | 1.1 fold enrichment (6-mer frequency, TF over GST control) | 1.13 fold enrichment (6-mer frequency, TF over GST control) | 1.12 fold enrichment (6-mer frequency, TF over GST control) | 1.09 fold enrichment (6-mer frequency, TF over GST control) | 1.09 fold enrichment (6-mer frequency, TF over GST control) | 1.26 fold enrichment (6-mer frequency, TF over GST control) | 1.06 fold enrichment (6-mer frequency, TF over GST control) | 1.14 fold enrichment (6-mer frequency, TF over GST control) | 1.03 fold enrichment (6-mer frequency, TF over GST control) | 1.15 fold enrichment (6-mer frequency, TF over GST control) | 1.06 fold enrichment (6-mer frequency, TF over GST control) | 1.01 fold enrichment (6-mer frequency, TF over GST control) | 1.05 fold enrichment (6-mer frequency, TF over GST control) | 1.09 fold enrichment (6-mer frequency, TF over GST control) | 1.09 fold enrichment (6-mer frequency, TF over GST control) |
